VP16 counter: VP16 counterscreen qHTS for inhibitors of ROR gamma transcriptional activity; Drosophila S2 Gal4-VP16 UAS-luciferase, luminescence, 20 h; hit rate 3.5% among 310,000; Potency, µM (top dose mostly 53.6 µM), most hits filed as inhibitors; AID 2546, 2010;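 also: Gal4-VP16 expression switched on by copper sulfate through the metallothionein promoter; nearly all actives have a fitted effect of over 50% in size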
RORg inh: qHTS for inhibitors of ROR gamma transcriptional activity | AID 2551, 2010 | Nuclear receptor ROR-gamma (Mus musculus), P51450 | Potency, µM (series often up to 53.6 µM), most hits filed as inhibitors | Drosophila S2 Gal4-RORgamma UAS-luciferase reporter, 20 h | hit rate 5.4% among 310,000; also: nearly all actives have a fitted effect of over 60% in size
Target sequence (P51450 whole entry, looked up, the tested form may be a part): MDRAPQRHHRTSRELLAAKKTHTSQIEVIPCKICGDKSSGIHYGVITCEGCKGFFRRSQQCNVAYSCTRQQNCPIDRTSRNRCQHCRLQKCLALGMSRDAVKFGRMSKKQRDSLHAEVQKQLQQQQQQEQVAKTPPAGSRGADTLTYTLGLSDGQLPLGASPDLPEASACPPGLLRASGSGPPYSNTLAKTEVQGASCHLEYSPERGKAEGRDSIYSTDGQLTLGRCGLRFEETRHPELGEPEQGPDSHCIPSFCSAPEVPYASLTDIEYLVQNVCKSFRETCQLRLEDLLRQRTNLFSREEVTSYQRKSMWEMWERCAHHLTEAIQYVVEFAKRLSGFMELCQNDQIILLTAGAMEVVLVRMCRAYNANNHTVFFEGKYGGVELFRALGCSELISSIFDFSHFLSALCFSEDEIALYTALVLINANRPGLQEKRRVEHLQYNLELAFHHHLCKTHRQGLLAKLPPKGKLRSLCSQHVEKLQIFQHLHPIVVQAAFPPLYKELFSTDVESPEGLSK
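Stably transfected Drosophila Schneider cells are the test system, with ROR gamma fused to Gal4 and luciferase under UAS control; luminescence is read after 20 hr of 700 uM copper sulfate induction at ambient temperature.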
HepG2 tox-1: qHTS for Inhibitors of TGF-b: Cytotox Counterscreen; hit rate 0.76% among 410,000; AID 588856, 2011; Potency, µM (highest dose often 46.1 µM), usual class: cytotoxic; HepG2 CAGA-GFP viability, ATP luminescence, 18 h
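CellTiter-Glo luminescence gave cytotoxicity after 18 hours at 37 degrees C. The cells were HepG2 CAGA-GFP in 1% FBS DMEM, stimulated with 500 pg/mL TGF-beta after compound addition. %Activity was normalised to no-cell wells (complete cell-killing) and DMSO (no toxicity), and curves were fitted and classified.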
ATXN viability: Viability Counterscreen for Primary qHTS for Inhibitors of ATXN expression. hit rate 0.49% among 400,000. Potency, µM (doses to about 56.7 µM), usual class: cytotoxic. S2 cells (HEK-293 line with an ATXN2-luciferase reporter) viability, CellTiter-Fluor protease fluorescence, 24 h; also: nearly all actives have a fitted effect of over 40% in size
TGFb SMAD3 inh: qHTS for Inhibitors of TGF-b; Potency, µM (titrated, usually from 46.1 µM), usual class: inhibitors; HepG2 CAGA-GFP TGF-b/SMAD3 reporter, GFP fluorescence, 18 h; TGF-beta stimulated, 500 pg/mL final; hit rate 1.2% among 410,000; AID 588855, 2011; also: nearly all actives have a fitted effect of over 65% in size
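HEPG2 CAGA-GFP, 1000 cells/well; 2 h settle, 37 C; cpd via pin tool; TGF-b 500 pg/mL final; 18 h, 37 C; GFP imaging ex488/em500-530; %Activity normalised to -TGF-b and +DMSO controls; CRC fit, curve class.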
ATXN2 expr inh: Primary qHTS for Inhibitors of ATXN expression; HEK-293 ATXN2-luciferase reporter, luminescence, 24 h; hit rate 0.72% among 360,000; Potency, µM (top dose mostly 57 µM), usual class: inhibitors; also: nearly all actives have a fitted effect of over 55% in size
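ATXN2-luciferase reporter cells (luciferase flanked by upstream and downstream ATXN2 gene portions) were treated 24 h at 37 °C with compounds at up to 57 uM. SteadyGlo luminescence gave expression; GF-AFC fluorescence gave viability.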
TGFb CAGA inh: qHTS for Inhibitors of TGF-b: Confirmation of Cherry Picks. AID 720534, 2013. Potency, µM (top dose mostly 46.1 µM), most hits filed as inhibitors. HepG2 CAGA-GFP TGF-b reporter, GFP fluorescence, 18 h; cells stimulated with TGF-beta, 500 pg/mL. shares compounds with TGFb SMAD3 inh. hit rate 63% among 1,600; also: nearly all actives have a fitted effect of over 65% in size
HepG2 tox-2: qHTS for Inhibitors of TGF-b: Cytotox Counterscreen for Cherry Picks | Potency, µM (top dose mostly 46.1 µM), usual class: inhibitors | HepG2 CAGA-GFP viability, ATP luminescence, 18 h; cells stimulated with TGF-beta, 500 pg/mL | AID 720535, 2013 | shares compounds with TGFb SMAD3 inh | hit rate 27% among 1,600; also: nearly all actives have a fitted effect of over 70% in size
TGFb CCL64 inh: qHTS for Inhibitors of TGF-b: CCL64 Cells Orthogonal Assay for Cherry Picks | hit rate 41% among 1,600 | shares compounds with TGFb SMAD3 inh | Potency, µM (highest dose often 46.1 µM), hits mostly inhibitors | CCL64 CAGA-GFP reporter, TGF-b stimulated, GFP fluorescence, 18 h; also: nearly all actives have a fitted effect of over 65% in size
COP TGFb inh: qHTS for Inhibitors of TGF-b: Hit Validation in HepG2 Cells using COP promoter; shares compounds with TGFb SMAD3 inh; HepG2 COP-GFP TGF-b reporter, GFP fluorescence, 18 h; cells stimulated by added recombinant TGF-beta; Potency, µM (doses to about 46.1 µM), usual class: inhibitors; hit rate 3% among 1,600; AID 720537, 2013; also: nearly all actives have a fitted effect of over 70% in size
Numbers stand for hits; – = inactive; ? = inconclusive; · = not tested or not shown; [ ] = remark or other dose. Shown are actives, neighbours in structure and some others; about 6.1% of the full set was active somewhere. Calls follow the shape of the dose curve; as a rule, active = well fitted curve in the direction sought with a large enough effect; inconclusive = small, poorly fitted or top-dose-only effect, or another doubt; inactive = no such curve, though single readings can be large; an effect the other way counts as inactive or inconclusive.

SMILES	VP16 counter	RORg inh	HepG2 tox-1	ATXN viability	TGFb SMAD3 inh	ATXN2 expr inh	TGFb CAGA inh	HepG2 tox-2	TGFb CCL64 inh	COP TGFb inh
OCC1OC(n2ccc3c(NO)ncnc32)C(O)C1O (stereo not given)	·	·	0.5µM	?	0.28µM	?	1.2µM	0.58µM	1.3µM	–
COc1ccc(OCC(=O)NC(=S)Nc2ccc3c4c(cccc24)CC3)cc1	?	?	–	–	–	–	·	·	·	·
COc1ccccc1NC(=O)C(=O)NCCc1csc(-c2cccc(F)c2)n1	·	·	–	–	–	–	·	·	·	·
CCOC(=O)c1cccc(NC(=O)CCn2nc(C)c3c(C)n(-c4ccccc4)nc3c2=O)c1	·	·	–	–	–	–	·	·	·	·
O=C(COc1ccc(-c2nnc(N3CCCCC3)c3ccccc23)cc1)N1CCCCC1	?	?	–	–	17.8µM	–	23.1µM	–	–	–
COc1ccc(/C=c2\[nH]c(=O)/c(=C/c3ccc(OC)c(OC)c3)[nH]c2=O)cc1OC	·	·	–	·	–	·	·	·	·	·
Cc1ccc2nc(CSc3nnc(NC(=O)C(C)C)s3)cc(=O)n2c1	·	·	–	·	–	·	·	·	·	·
CCCCN(CC)C(=O)CSc1nc2n[nH]c(C)c2c(=N)n1-c1cccc(C)c1	–	–	–	?	7.08µM	·	?	–	?	–
Cc1ccc(NC(=S)NCCc2c[nH]c3ccccc23)c(C)c1	18µM	7.9µM	–	·	10µM	·	–	–	?	–
COc1ccc(OC)c(CNC(=O)Cn2ncc3c([nH]c4ccc(C)cc43)c2=O)c1	·	·	–	–	–	–	·	·	·	·
CCOC(=O)c1scc(-c2ccccc2)c1S(=O)(=O)N1CCN(c2ccc(Cl)cc2)CC1	·	·	–	–	–	–	·	·	·	·
Cc1cc(C)cc(C(=O)N2CC(=O)Nc3ccccc32)c1	–	–	–	?	10µM	–	7.3µM	–	8.2µM	–
O=C(c1ccc(Cl)cc1)C(CN1CCCCC1)c1ccccc1 (stereo not given)	?	?	5.62µM	·	5.62µM	?	13µM	18.4µM	2.31µM	?
N/C(=N\OC(=O)c1ccc2c(c1)OCO2)c1cccc([N+](=O)[O-])c1	–	–	–	–	–	·	·	·	·	·
CC(=O)Nc1ccc2c(c1)-c1ccc(F)cc1C2	·	·	–	–	10µM	–	?	?	–	–
O=C(CSc1nnc(COc2cccc3cccnc23)o1)N1CCc2ccccc21	–	–	–	–	?	–	?	?	–	–
COc1ccccc1-c1cc(C(F)(F)F)nc(S(=O)(=O)CCCC(=O)N2CCCCC2C)n1 (stereo not given)	16µM	11µM	–	·	10µM	?	9.2µM	18µM	4.6µM	?
Cc1cccc(NC(=O)Nc2cccc(C#N)c2)n1	–	–	–	–	?	–	·	·	·	·
Clc1ccc(/C=N/Nc2ccccn2)cc1	?	?	–	–	–	–	·	·	·	·
Cc1ccc(COc2ccc(-c3nnco3)cc2)cc1	–	–	–	–	–	·	·	·	·	·
Cc1cc2c(c(-c3ccc(Cl)cc3)c1)OC(CNC(=O)CCC(=O)N(C)C)C2 (stereo not given)	·	·	·	–	·	·	·	·	·	·
CCCNC(=O)NC(=O)CSc1nc2cc(C(=O)OC)ccc2c(=O)n1-c1ccccc1	?	–	–	–	–	–	·	·	·	·
O=[N+]([O-])c1cc2c(c3cccnc13)COCO2	·	·	–	–	?	–	18.4µM	–	–	–
Cc1cccc(N(CC(=O)N(C)Cc2ccccc2)S(=O)(=O)c2ccccc2)c1C	·	·	–	–	–	–	·	·	·	·
COc1cc(OC)c(C#N)c(S(=O)(=O)Cc2ccccc2)c1	–	–	–	–	–	–	·	·	·	·
SMILES	VP16 counter	RORg inh	HepG2 tox-1	ATXN viability	TGFb SMAD3 inh	ATXN2 expr inh	TGFb CAGA inh	HepG2 tox-2	TGFb CCL64 inh	COP TGFb inh
COc1cc(OC)c(OC)cc1CNc1cc(C)ccc1OC	–	–	–	–	?	–	6.5µM	–	–	–
CC1(C)CC(=O)C(=Cc2cn(-c3ccccc3)nc2-c2ccc(Cl)cc2)C(=O)C1	–	–	–	–	–	–	·	·	·	·
CO/N=C(/C(=O)N[C@@H]1C(=O)N2C(C(=O)[O-])=C(C[n+]3ccn4ncccc43)CS[C@H]12)c1nsc(N)n1	·	·	·	–	·	–	·	·	·	·
COc1cccc(CNC(=O)C2CCCN(c3nnc(-n4c(C)ccc4C)s3)C2)c1OC (stereo not given)	·	·	–	–	–	–	·	·	·	·
Cc1cc(NC(=O)CSc2nc3c(sc4ccccc43)c(=O)n2CCc2ccccc2)n[nH]1	–	–	–	–	–	–	·	·	·	·
CC1=C(C(N)=O)C(c2cccs2)NC(=S)N1 (stereo not given)	–	–	–	–	–	–	·	·	·	·
O=C(Nc1cccc2ccccc12)c1ccc([N+](=O)[O-])s1	?	–	11µM	–	8.9µM	·	16µM	26µM	?	–
COc1ccc2c(c1)/C(=C\c1cccc(/C=C3/C(=O)Nc4ccc(OC)cc43)n1)C(=O)N2	·	·	–	·	1.3µM	3.2µM	2.9µM	2.6µM	1.5µM	–
Cc1cccc(CCNC(=O)c2cccc3c2C(=O)N(C2CCCCC2)C3)c1	–	–	–	–	13µM	–	15µM	–	?	–
CCOC(=O)C1=CCN(S(=O)(=O)c2ccccc2F)C1c1cccc(Cl)c1 (stereo not given)	·	·	–	?	11.2µM	–	?	–	?	–
COc1ccc(OC)c(NC(=O)CCn2c(=S)[nH]c3ccccc3c2=O)c1	–	–	–	–	–	–	·	·	·	·
CC(=NNC(=S)Nc1ccc(C)cc1)c1ccccn1	·	·	–	–	?	–	·	·	·	·
